Results as given in PubChem BioAssay (EPA / NIEHS).
Results filed as inconclusive are left out. The source made the active and inactive calls. How the source made its calls: active means hit-call score of the fitted dose curve at least 0.9, where 1 is the maximum; inconclusive means response in the unintended direction; inactive means score below 0.9.

Target: AR (gene 367) (UniProt P10275)
Test: ACEA_AR_agonist_80hr: ACEA Biosciences xCELLigence Real-Time Cell Analysis on Androgen Receptor Agonism for Proliferation (AID 2283783);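 further: hits increase impedance growth signal above DMSO baseline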
How it was run: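 Real-time cell-growth kinetics were recorded by electrode impedance in 22Rv1 cells exposed to test chemicals up to 100 uM final; the 80 h timepoint served as the readout, fitted upward relative to DMSO controls, in biological duplicate.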

Sequence of AR (gene 367) (P10275 whole entry, looked up): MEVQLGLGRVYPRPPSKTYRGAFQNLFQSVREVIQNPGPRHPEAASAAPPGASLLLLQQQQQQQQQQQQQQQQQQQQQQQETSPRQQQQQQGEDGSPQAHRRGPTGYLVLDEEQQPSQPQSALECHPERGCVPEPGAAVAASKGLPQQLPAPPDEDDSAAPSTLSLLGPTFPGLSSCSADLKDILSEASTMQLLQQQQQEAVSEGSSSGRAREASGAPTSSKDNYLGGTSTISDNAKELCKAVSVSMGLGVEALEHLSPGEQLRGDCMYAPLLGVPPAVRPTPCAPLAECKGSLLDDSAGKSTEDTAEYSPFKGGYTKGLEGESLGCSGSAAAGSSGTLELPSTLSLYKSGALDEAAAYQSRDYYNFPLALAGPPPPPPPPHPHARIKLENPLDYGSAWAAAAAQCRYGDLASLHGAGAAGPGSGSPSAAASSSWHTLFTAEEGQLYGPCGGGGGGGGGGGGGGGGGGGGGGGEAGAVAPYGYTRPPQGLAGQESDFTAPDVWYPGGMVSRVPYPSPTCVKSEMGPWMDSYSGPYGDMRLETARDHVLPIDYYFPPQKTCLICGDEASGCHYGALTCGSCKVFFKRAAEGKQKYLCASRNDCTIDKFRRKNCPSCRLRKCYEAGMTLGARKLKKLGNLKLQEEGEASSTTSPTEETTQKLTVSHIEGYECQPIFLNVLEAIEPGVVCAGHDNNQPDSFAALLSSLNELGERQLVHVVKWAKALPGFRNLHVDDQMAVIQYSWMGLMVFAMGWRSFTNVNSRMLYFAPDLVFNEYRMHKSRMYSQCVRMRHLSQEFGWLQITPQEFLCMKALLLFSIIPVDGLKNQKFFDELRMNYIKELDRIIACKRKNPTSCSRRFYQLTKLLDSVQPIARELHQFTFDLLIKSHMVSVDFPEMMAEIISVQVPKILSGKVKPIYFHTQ

**Q.** For CCN=c1cc2oc3cc(NCC)c(C)cc3c(-c3ccccc3C(=O)OCC)c-2cc1C, which outcome is on record?
**A.** inactive

**Q.** For CCCCCCCCCCCCCC[P+](CCCC)(CCCC)CCCC, which outcome is on record?
**A.** inactive

**Q.** For COCCOCCC[Si](C)(O[Si](C)(C)C)O[Si](C)(C)C, which outcome is on record?
**A.** inactive

**Q.** With CCCCCCCC/C=C\CCCCCCCC(=O)OCC(O)CO (stereo unspecified) as the compound, how does the AC50 read?
**A.** 27900 nM (active)

**Q.** Which outcome does the source give for C[C@]12CC[C@H]3C(=CCc4cc(O)ccc43)[C@@H]1CCC2=O here?
**A.** inactive

Test system: not listed separately
Test: STM_H9_NormalizedViability: Cytotoxicity Assessment at 120 hours in the Stemina devTOX quickPredict H9 human embryonic stem cell (hESC)-based Assay (AID 2283784)
How it was run: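 Viability endpoint: background-corrected CellTiter-Fluor RFU expressed relative to the 0.1% DMSO mean on each plate. Undifferentiated H9 cells were treated with daily re-dosing and media change, and loss of signal was fitted.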

**Q.** For CCN=c1cc2oc3cc(NCC)c(C)cc3c(-c3ccccc3C(=O)OCC)c-2cc1C, which AC50 is on record?
**A.** 116 nM (active)

**Q.** Which outcome does the source give for CCCCC(CC)COC(=O)c1ccc(N(C)C)cc1 (stereo unspecified) here?
**A.** inactive

**Q.** With CCN=C1C=CC(=C(c2ccc(N(CC)CC)cc2)c2ccc(N(CC)CC)cc2)c2ccccc21 as the compound, how does the AC50 read?
**A.** 165 nM (active)

Target: AR (gene 367) (UniProt P10275)
Test: ACEA_AR_antagonist_80hr: ACEA Biosciences xCELLigence Real-Time Cell Analysis on Androgen Receptor Antagonism for Proliferation (AID 2283787);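 further: hits lower the impedance growth signal relative to DMSO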
Protocol: ACEA_AR_antagonist is a cell-based, single-readout assay that uses 22Rv1, a human prostate cancer cell line, with measurements taken at 80 hours after chemical dosing in a 384-well plate, although TO5 and TO6 (mc0.srcf) used a 96-well plate. Differences in plate size can be ignored given data normalization.ACEA_AR_antagonist_80hr is one of two assay component(s) measured or calculated from the ACEA_AR assay. It is designed to make measurements of real-time cell-growth kinetics, a form of growth reporter, as detected with electrical impedance signals by Real-Time Cell Electrode Sensor (RT-CES) technology.Data from the assay component ACEA_AR_antagonist_80hr was analyzed in the positive analysis fitting direction relative to DMSO as the negative control and baseline of activity. Using a type of growth reporter, measures of the cells for loss-of-signal activity can be used to understand the signaling at the pathway-level as they relate to the gene AR. Furthermore, this assay endpoint can be referred to as a primary readout, because this assay has produced multiple assay endpoints where this one serves a signaling function. To generalize the intended target to other relatable targets, this assay endpoint is annotated to the nuclear receptor intended target family, where the subfamily is steroidal.
The xCELLigence system Multi-E-Plate stations were used to measure the time-dependent response to chemicals. Each compound was tested in an eight-point, 1:4 serial dilution series starting at a maximum final concentration of 100 uM. A maximum starting concentration of 0.5% DMSO was present in the 100 uM chemical samples and was diluted along with the test article dilution series. The screen was performed in biological duplicate using two separate, 96-well, E-Plates 96 for each dilution series (n = 2). Positive controls (MG132 and testosterone) and a negative control (assay media) were tested in quadruplicate on each testing plate. […] Reference compounds were tested with 8 concentrations with 1:5 serial dilutions. All screening was carried out by ACEA Biosciences, Inc. (San Diego, CA). 22Rv1 cells purchased from ATCC were maintained in media supplemented with 10% fetal bovine serum (FBS). Before screening, 22Rv1 cells were preconditioned in assay medium. Cells were then detached and seeded in E-Plates 96 in assay medium. After overnight monitoring of growth once every hour, compounds were added to […] cells and remained in the medium until the end of the experiment. Cellular responses were then recorded once every 5 min for the first 5 h, and once every hour for an additional 100 h.

**Q.** With CCCCCCCCCCCCC[N+](C)(C)Cc1ccccc1 as the compound, how does the AC50 read?
**A.** 4670 nM (active)

**Q.** With CCN=c1cc2oc3cc(NCC)c(C)cc3c(-c3ccccc3C(=O)OCC)c-2cc1C as the compound, how does the AC50 read?
**A.** 43.6 nM (active)

**Q.** Which AC50 does the source give for CCCCCCCCCCCCCC[P+](CCCC)(CCCC)CCCC here?
**A.** 43.6 nM (active)

**Q.** With CCN=C1C=CC(=C(c2ccc(N(CC)CC)cc2)c2ccc(N(CC)CC)cc2)c2ccccc21 as the compound, how does the AC50 read?
**A.** 131 nM (active)

**Q.** Which AC50 does the source give for CCCCCCCCCc1ccc(OCCO)cc1 here?
**A.** 16600 nM (active)

**Q.** Which outcome does the source give for CCCCCCCC/C=C\CCCCCCCC(=O)OCC(O)CO (stereo unspecified) here?
**A.** inactive

**Q.** For O=C1C=CC(=O)N1c1ccccc1, which outcome is on record?
**A.** inactive

**Q.** Which AC50 does the source give for C[C@]12CC[C@H]3C(=CCc4cc(O)ccc43)[C@@H]1CCC2=O here?
**A.** 687 nM (active)
